# Source: publication PMC5540273 (PLoS ONE, 2017)
# Test system: T1, ASK2
# T1 construct: gene MAP3K6
# Details: concentration: 1 μM,replicates: in singlicate; n = 1
# 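Further: KINOMEscan kinase panel screen.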
row,SMILES,%Inh
1,OCCn1cc(-c2cnc3nnn(Cc4ccc5ncccc5c4)c3n2)cn1,0%
2,CCN1CCN(CCCC(=O)Nc2n[nH]c3nc(-c4ccc(O)cc4)c(Br)cc23)CC1 [SB-731579],49%
3,C[C@@H]1CNc2c(sc3ccc4nc(-c5ccncc5)ccc4c23)C(=O)N1,0%
4,COc1cccc(CNC(=O)NC2CCN(c3ccnc(Nc4cc(OC)c(OC)c(OC)c4)n3)C2)c1 (centres unmarked) [GSK1379765],0%
5,CCn1c(-c2nonc2N)nc2cncc(CNC3CCNCC3)c21.Cl [SB-747651],8%
6,O=C(NCC1CC1)c1ccc(-c2cc(C(=O)NC3CC3)ccc2F)cc1 [GW810445],0%
7,COc1cccc(OC)c1C(=O)Nc1cccc(-c2nn3ccccc3c2-c2ccnc(Nc3cccc(F)c3)n2)c1 [GSK361065],0%
8,Cn1cc(-c2cccc3c(N)c(C(N)=O)nnc23)cn1,33%
9,CC(C)S(=O)(=O)N1CCN(Cc2ccc3c(c2)nc(NC(=O)c2ccsc2)n3C[C@H](O)c2ccccc2)CC1 [GW635815],0%
10,Cc1ccc(CC(=O)N2CCc3cc(-c4cn(C)c5ncnc(N)c45)ccc32)cc1 [GSK2634758],0%
11,CCn1c(-c2nonc2N)nc2cncc(Br)c21 [SB-738004],0%
12,O=C(Nc1ccccc1)c1cccc(Oc2ccc3nccn3n2)c1,3%
13,COC(=O)Nc1nc2cc(Oc3ccc(NC(=O)Nc4cc(C(F)(F)F)ccc4Cl)cc3)ccc2[nH]1.Cl [GW697465],0%
14,O=C1NCCc2[nH]c(-c3ccncc3)cc21,0%
15,CNC(=O)c1ccccc1Nc1nc(Nc2cccc(CS(C)(=O)=O)c2)ncc1C.O=CO [GSK1520489],13%
16,O=C(Nc1cccc(Oc2ccc3nccn3n2)c1)Nc1cccc(C(F)(F)F)c1,4%
17,COc1ccc(Nc2nccc(N3CCC(NC(=O)c4cccc(C#N)c4)C3)n2)cc1 (centres unmarked) [GSK1379730],0%
18,COc1cc2nccc(Nc3ccc(Oc4ccccc4)cc3)c2cc1OC.Cl [GI261656],0%
19,C[C@@H](Oc1cc(-n2cnc3ccc(-c4ccncc4)cc32)sc1C(N)=O)c1ccccc1Cl [GSK483724],0%

row,SMILES,%Inh
1,CC(=O)Nc1ccc(-c2cc3ncnc(SCC(=O)O)c3s2)cc1,0%
2,NC(=O)c1ccc(-c2cc3ncnc(SCC(=O)O)c3s2)cc1,0%
3,COc1cc(Nc2nccc(N3CCC(NC(=O)c4cccc(C#N)c4)C3)n2)cc(OC)c1OC (centres unmarked) [GSK1379751],0%
4,Cn1ccc2ncnc(Oc3ccc(NC(=O)Nc4cc(C(C)(C)C)on4)c(Cl)c3)c21,0%
5,Cn1ccc2ncnc(Oc3ccc(NC(=O)Nc4cccc(C(F)(F)F)c4)c(F)c3)c21,0%
6,CC(=O)Nc1nc2cnc(Nc3cc(NC(=O)c4cccc(CC(C)(C)C#N)c4)ccc3C)nc2s1,0%
7,c1ccc(Oc2ccc(Nc3ccnc4ccc(-c5ccccn5)cc34)cc2)cc1 [GW407034],11%
8,COC(=O)c1cccc(NC(=O)NC2CCN(c3ccnc(Nc4cc(OC)c(OC)c(OC)c4)n3)C2)c1 (centres unmarked) [GSK1379767],0%
9,Cc1cccc(-c2nc(Nc3ccncc3)c3sccc3n2)n1 [GW869641],29%
10,CC(=O)c1c(-c2ccncc2)[nH]c(-c2ccncc2)c1C [GW493036],0%
11,Cc1nnc(-c2ccc3occ(-c4ccc(S(C)=O)cc4)c3n2)o1 (centres unmarked),0%
12,Cc1ccc2c(-c3ccnc(Nc4ccc(C(F)(F)F)cc4)n3)cnn2n1 [GW819776],0%
13,Cn1ccc2ncnc(Oc3ccc(NC(=O)Nc4cncc(C(F)(F)F)c4)c(Cl)c3)c21,0%
14,Cl.Nc1n[nH]c2cc(-c3ccccn3)ccc12 [GSK2189892],0%
15,C[C@@H](Oc1cc(-n2cnc3cc(-c4cnn(C)c4)ccc32)sc1C(N)=O)c1ccccc1Cl [GSK580432],15%
16,CN1CCN(CCCNc2nccc(-c3c(-c4ccc(F)cc4)nn4cc(C(N)=O)ccc34)n2)CC1 [GW622475],0%
17,O=C(Nc1n[nH]c2cc(-c3ccco3)ccc12)C1CC1 [SB-737447],4%
18,NC(=O)Nc1sc(-c2ccc(F)cc2)cc1C(N)=O [GW789449],0%

# Test system: AURKA
# Details: concentration: 1 μM,replicates: in singlicate; n = 1
row,SMILES,%Inh
1,OCCn1cc(-c2cnc3nnn(Cc4ccc5ncccc5c4)c3n2)cn1,0%
2,CCN1CCN(CCCC(=O)Nc2n[nH]c3nc(-c4ccc(O)cc4)c(Br)cc23)CC1 [SB-731579],0%
3,C[C@@H]1CNc2c(sc3ccc4nc(-c5ccncc5)ccc4c23)C(=O)N1,0%
4,COc1cccc(CNC(=O)NC2CCN(c3ccnc(Nc4cc(OC)c(OC)c(OC)c4)n3)C2)c1 (centres unmarked) [GSK1379765],85%
5,CCn1c(-c2nonc2N)nc2cncc(CNC3CCNCC3)c21.Cl [SB-747651],6%
6,O=C(NCC1CC1)c1ccc(-c2cc(C(=O)NC3CC3)ccc2F)cc1 [GW810445],0%
7,COc1cccc(OC)c1C(=O)Nc1cccc(-c2nn3ccccc3c2-c2ccnc(Nc3cccc(F)c3)n2)c1 [GSK361065],32%
8,Cn1cc(-c2cccc3c(N)c(C(N)=O)nnc23)cn1,6%
9,CC(C)S(=O)(=O)N1CCN(Cc2ccc3c(c2)nc(NC(=O)c2ccsc2)n3C[C@H](O)c2ccccc2)CC1 [GW635815],8%
10,Cc1ccc(CC(=O)N2CCc3cc(-c4cn(C)c5ncnc(N)c45)ccc32)cc1 [GSK2634758],8%
11,CCn1c(-c2nonc2N)nc2cncc(Br)c21 [SB-738004],14%
12,O=C(Nc1ccccc1)c1cccc(Oc2ccc3nccn3n2)c1,0%
13,COC(=O)Nc1nc2cc(Oc3ccc(NC(=O)Nc4cc(C(F)(F)F)ccc4Cl)cc3)ccc2[nH]1.Cl [GW697465],0%
14,O=C1NCCc2[nH]c(-c3ccncc3)cc21,28%
15,CNC(=O)c1ccccc1Nc1nc(Nc2cccc(CS(C)(=O)=O)c2)ncc1C.O=CO [GSK1520489],100%
16,O=C(Nc1cccc(Oc2ccc3nccn3n2)c1)Nc1cccc(C(F)(F)F)c1,0%
17,COc1ccc(Nc2nccc(N3CCC(NC(=O)c4cccc(C#N)c4)C3)n2)cc1 (centres unmarked) [GSK1379730],0%
18,COc1cc2nccc(Nc3ccc(Oc4ccccc4)cc3)c2cc1OC.Cl [GI261656],22%
19,C[C@@H](Oc1cc(-n2cnc3ccc(-c4ccncc4)cc32)sc1C(N)=O)c1ccccc1Cl [GSK483724],0%

row,SMILES,%Inh
1,CC(=O)Nc1ccc(-c2cc3ncnc(SCC(=O)O)c3s2)cc1,4%
2,NC(=O)c1ccc(-c2cc3ncnc(SCC(=O)O)c3s2)cc1,0%
3,COc1cc(Nc2nccc(N3CCC(NC(=O)c4cccc(C#N)c4)C3)n2)cc(OC)c1OC (centres unmarked) [GSK1379751],68%
4,Cn1ccc2ncnc(Oc3ccc(NC(=O)Nc4cc(C(C)(C)C)on4)c(Cl)c3)c21,6%
5,Cn1ccc2ncnc(Oc3ccc(NC(=O)Nc4cccc(C(F)(F)F)c4)c(F)c3)c21,5%
6,CC(=O)Nc1nc2cnc(Nc3cc(NC(=O)c4cccc(CC(C)(C)C#N)c4)ccc3C)nc2s1,11%
7,c1ccc(Oc2ccc(Nc3ccnc4ccc(-c5ccccn5)cc34)cc2)cc1 [GW407034],6%
8,COC(=O)c1cccc(NC(=O)NC2CCN(c3ccnc(Nc4cc(OC)c(OC)c(OC)c4)n3)C2)c1 (centres unmarked) [GSK1379767],72%
9,Cc1cccc(-c2nc(Nc3ccncc3)c3sccc3n2)n1 [GW869641],48%
10,CC(=O)c1c(-c2ccncc2)[nH]c(-c2ccncc2)c1C [GW493036],0%
11,Cc1nnc(-c2ccc3occ(-c4ccc(S(C)=O)cc4)c3n2)o1 (centres unmarked),0%
12,Cc1ccc2c(-c3ccnc(Nc4ccc(C(F)(F)F)cc4)n3)cnn2n1 [GW819776],11%
13,Cn1ccc2ncnc(Oc3ccc(NC(=O)Nc4cncc(C(F)(F)F)c4)c(Cl)c3)c21,0%
14,Cl.Nc1n[nH]c2cc(-c3ccccn3)ccc12 [GSK2189892],0%
15,C[C@@H](Oc1cc(-n2cnc3cc(-c4cnn(C)c4)ccc32)sc1C(N)=O)c1ccccc1Cl [GSK580432],38%
16,CN1CCN(CCCNc2nccc(-c3c(-c4ccc(F)cc4)nn4cc(C(N)=O)ccc34)n2)CC1 [GW622475],20%
17,O=C(Nc1n[nH]c2cc(-c3ccco3)ccc12)C1CC1 [SB-737447],46%
18,NC(=O)Nc1sc(-c2ccc(F)cc2)cc1C(N)=O [GW789449],55%
